Laboratory results taken from PubChem BioAssay AID1069 (NMMLSC, 2008).
The source made the active and inactive calls.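 The calls were made as follows: active = high combined rank on largest and smallest cell-count-weighted shift across three tests, rank score above 45, floors 50 and 25 (some results past the limit were not filed as active); inactive = the rest.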

Assay: activators of LNCaP cell differentiation, retest, confirmation, side scatter shift, flow cytometry (AID 1069);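 also: LNCaP human prostate cancer cells in low-serum medium with charcoal-stripped FBS; percent of cells with raised granularity gated so DMSO controls show 10%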
Details: 4 d, stronger effect = higher value

SMILES | side scatter shift (at 100 µM) | side scatter shift (side scatter shift, at 10 µM)
CCOC(=O)c1c(NCc2ccc3c(c2)OCO3)c2ccccc2[nH]c1=O | 12.8% (inactive) | 4.75%
CCSc1nnc(Cn2c(=O)sc3ccccc32)n1-c1ccccc1C | 20.5% (inactive) | 9.7%
O=C(NCC(c1cccnc1)N1CCOCC1)c1cccc(Cl)c1 (centres undefined) | 11.4% (inactive) | 13.9%
COc1ccc(-c2noc(CCC(=O)NCCCN3CCC(Cc4ccccc4)CC3)n2)cc1 | 21.7% (inactive) | 28.6%
O=C(NCC1CCCO1)C1CC(c2ccc(Cl)c(Cl)c2)=NO1 (centres undefined) | 8.2% (inactive) | 2.4%
CCCc1cc(-c2n[nH]c(C)c2-c2ccc(C(=O)OCC)o2)c(O)cc1O | 42.9% (inactive) | 5.15%
Cc1cc(=O)n2nc(N3CCCC3C(=O)NCc3ccccn3)sc2n1 (centres undefined) | 4% (inactive) | 7.1%
COc1ccc(-c2noc(-c3cc(Cl)ccc3Cl)n2)cc1OC | 49.4% (inactive) | 7.6%
CCN(CCNC(=O)C1CCCN(Cc2nc(-c3ccc(OC)cc3)oc2C)C1)c1ccccc1 (centres undefined) | 27.8% (inactive) | 35.5%
CC(C)(C)OC(=O)N1CCC(C(=O)N2CCCCCC2)CC1 | 16.1% (inactive) | 7.5%
COc1ccc2cc3cc(C(=O)Nc4ccccc4N4CCN(C)CC4)oc3nc2c1 | 68.3% (active) | 42.7%
CCOc1cccc2cc(-c3cn4cc(C)ccc4n3)c(=O)oc12 | 43.1% (active) | 2.1%
Cc1cc(=O)oc(C)c1C(=O)NCCCN1CCN(c2ccccc2F)CC1 | 32.8% (inactive) | 2.1%
CCOC(=O)N1CCC(NC(=O)c2cc3c(-c4ccc(OC)c(OC)c4)nn(C)c3s2)CC1 | 16.6% (inactive) | 3.9%
O=C1CCCc2c1cc(C(=O)NC1CCSC1=O)c(=O)n2-c1ccccc1 (centres undefined) | 5.9% (inactive) | 4.8%
CCCS(=O)(=O)N1CCCC(C(=O)NCCCN2CCN(c3ccccc3F)CC2)C1 (centres undefined) | 35.5% (inactive) | 5.95%
Cc1oc(-c2cccc(Cl)c2)nc1CN1CCC(C(=O)NCc2ccco2)CC1 | 35% (inactive) | 6.2%
Cc1ccccc1-c1nc(CN2CCC(C(=O)NCC3CCCO3)CC2)c(C)o1 (centres undefined) | 22.5% (inactive) | 7.1%
CCCOc1ccccc1C1CC(=O)Nc2cc3c(cc21)OCO3 (centres undefined) | 16.7% (inactive) | 22.1%

SMILES | side scatter shift (at 100 µM) | side scatter shift (side scatter shift, at 10 µM)
O=C(NC1CCCC1)C1CCN(S(=O)(=O)c2cccc3cccnc23)CC1 | 15.9% (inactive) | 1.65%
CC(C)Cc1nc2oc3c(N4CCN(CCO)CC4)ncnc3c2c2c1CCCC2 | 33.3% (inactive) | 5.25%
CCOC(=O)CSc1nnc(CNC(=O)c2ccccc2OC)n1-c1ccc(OC)cc1 | 11.3% (inactive) | 4.3%
O=c1c2ccccc2nnn1CSc1nnc2sc3ccccc3n12 | 15.6% (inactive) | 4.8%
COC(=O)CN1CCN(C(=O)c2ccc(F)cc2)c2ccccc2C1 | 12.5% (inactive) | 3.1%
CCn1c(=S)ccc2ccc(OC)cc21 | 12.9% (inactive) | 1.95%
CCCCOc1ccccc1NC(=O)Cn1c(-c2nonc2N)nc2ccccc21 | 19.2% (inactive) | 17.4%
COc1ccc(-c2cc3c(=O)n(CC(=O)NC4CCN(Cc5ccccc5)CC4)ncn3n2)cc1 | 36.1% (inactive) | 5.5%
COc1cccc(-c2cc(C(=O)N3CCN(C(c4ccccc4)c4ccccc4)CC3)no2)c1 | 9.8% (inactive) | 2.7%
CCOC(=O)N1CCN(C(=O)CN(c2cccc(C(F)(F)F)c2)S(=O)(=O)c2ccccc2)CC1 | 11.7% (inactive) | 5.4%
Cc1ccccc1OCc1nc(-c2ccc(NC(=O)c3ccc4c(c3)OCO4)cc2)no1 | 32.3% (inactive) | 4.6%
C=C(C)Cn1c(-c2ccccc2)nc2ccccc21 | 6.3% (inactive) | 4.15%
O=C(CSc1nc2sc3c(c2c(=O)n1-c1ccccc1)CCCC3)NCc1ccco1 | 24% (inactive) | 4.3%
COc1ccc(N2CCN(CCCNC(=O)CC3Oc4ccc(C)cc4NC3=O)CC2)cc1 (centres undefined) | 50% (active) | 9.05%
CCN1CCCC1CNC(=O)C1CCN(Cc2nc(-c3cccc(Br)c3)oc2C)CC1 (centres undefined) | 6.3% (active) | 60.2%
COC(=O)c1cc(-c2ccccc2)sc1NC(=O)c1cc(C)on1 | 70% (inactive) | 13.2%
CN(C)c1ccc(CNC2CC(C)(C)NC(C)(C)C2)cc1 | 49.2% (active) | 10.6%
COc1ccc(N2CCN(CCCNC(=O)c3cc4sccc4n3C)CC2)cc1 | 51.6% (active) | 6.5%
